{"source": "PubChem BioAssay AID2315", "about": "(National Center for Advancing Translational Sciences (NCATS), 2010)", "note": "In all, about 290,000 compounds went through this assay and about 27,000 (9.3%) were called active. The sample as a whole holds a higher share of actives than the screen did. Unmarked numbers belong to inactive results. Cut-off read from the data, not from the text of the source: active = inhibition mostly above about 28% (no sharp cut-off); inactive = mostly below about 43%."}
{"test": "A qHTS for Small Molecule Inhibitors of Shiga Toxin; note: 0% is about no effect", "conditions": "Vero cells, Shiga toxin protein synthesis inhibition reporter; at 38.7 µM, hits give high values"}
{"smiles": "CCC(C)NC(=O)C1c2ccccc2C(=O)N1Cc1ccccc1", "note": "(configuration not stated)", "inhibition": "-8.49%"}
{"smiles": "Oc1ccc(-c2[nH]ncc2-c2nc3ccccc3s2)c(O)c1", "inhibition": "13.6%"}
{"smiles": "O=C(COc1ccccc1)N1CCc2ccccc2C1", "inhibition": "38.7%"}
{"smiles": "Cc1ccc(-c2csc(NC(=O)c3cnccn3)n2)cc1C", "inhibition": "8.33%"}
{"smiles": "CCOc1ccc(NC(=O)CC(Cc2ccc(Cl)cc2)C(=O)O)cc1", "note": "(configuration not stated)", "inhibition": "-2.62%"}
{"smiles": "COC(=O)c1ccc(C(NC(=O)OCc2ccccc2)/C(C)=C/[C@@H](C)C(=O)NCc2ccc(OC)c(OC)c2)cc1", "note": "(some centres not stated)", "inhibition": "-13.4%"}
{"smiles": "O=C(Nc1ccc2c(c1)OCCO2)c1ccncc1", "inhibition": "117% (active)"}
{"smiles": "CCOc1ccc(/C(O)=C2\\C(=O)C(=O)N(c3ccc(OC)cc3)C2c2ccccc2[N+](=O)[O-])cc1", "note": "(configuration not stated)", "inhibition": "26.8% (active)"}
{"smiles": "Cc1sc2ncn(CC(=O)NCCCC(=O)N3CCN(c4ccccc4F)CC3)c(=O)c2c1C", "inhibition": "-6.47%"}
{"smiles": "COc1ccc(Nc2cc(Sc3ccc(OC)cc3)ncn2)cc1", "inhibition": "4.28%"}
{"smiles": "CN1c2ccc([N+](=O)[O-])cc2C(C)(C)C12C=Cc1cc(C(=O)O)ccc1O2", "note": "(configuration not stated)", "inhibition": "6.92%"}
{"smiles": "COc1ccc(-c2cc(C(=O)n3cnc4ccccc43)c3ccccc3n2)cc1", "inhibition": "6.77%"}
{"smiles": "Cc1ccc2nc(N3C(=O)C(O)=C(C(=O)c4ccco4)C3c3cccc(O)c3)sc2c1", "note": "(configuration not stated)", "inhibition": "71.4% (active)"}
{"smiles": "COc1ccc(Nc2nc(N)nc(CSC(=S)N3CCC(C)CC3)n2)cc1", "inhibition": "76.8% (active)"}
{"smiles": "O=C(/C=C/c1cccc([N+](=O)[O-])c1)N1CCN(Cc2ccccc2)CC1", "inhibition": "12.7%"}
{"smiles": "CC(C)(C)c1ccc(C(=O)N2CCN(CCNC(=O)C(=O)Nc3ccc(F)cc3)CC2)cc1", "inhibition": "-6.99%"}
{"smiles": "O=C(c1c(F)cccc1Cl)N1CCN(S(=O)(=O)c2ccc3c(c2)OCCCO3)CC1", "inhibition": "-6.3%"}
{"smiles": "COc1ccc(OC)c(NC(=S)N2CCc3ccccc3C2)c1", "inhibition": "46.8% (active)"}
{"smiles": "COc1cc2c(cc1OC)C(c1cccc([N+](=O)[O-])c1)=NCC2", "inhibition": "-8.7%"}
{"smiles": "Cc1noc(C)c1-c1ccc2ncnc(NCc3ccc4[nH]ccc4c3)c2c1", "inhibition": "70.1% (active)"}
{"smiles": "O=C(Cn1c(=S)nc2ccccn21)N1CCc2ccccc2C1", "inhibition": "38.4%"}
{"smiles": "COc1ccc(N(C(=O)c2cccnc2)S(=O)(=O)c2ccc(OC)c(OC)c2)cc1", "inhibition": "-7.61%"}
{"smiles": "COc1cccc(NS(=O)(=O)c2ccc(-c3coc(C)n3)cc2)c1", "inhibition": "-7.18%"}
{"smiles": "CCOc1ccc(N2CC(C(=O)NCc3ccccn3)CC2=O)cc1", "note": "(configuration not stated)", "inhibition": "-7.37%"}
{"smiles": "COc1ccc(CCNC(=O)CCNS(=O)(=O)c2cc(Br)cnc2N)cc1OC", "inhibition": "-6.21%"}
{"smiles": "C/C(N)=C(/C#N)C(=O)COC(=O)c1cc(-c2ccc(C)cc2)nc2ccccc12", "inhibition": "53.2% (active)"}
{"smiles": "O=C(NC1CCN(S(=O)(=O)c2ccc(F)cc2)CC1)c1ccccc1", "inhibition": "-7.58%"}
{"smiles": "O=C(C1CCC1)N1CCN(c2ccccc2)CC1", "inhibition": "-2.3%"}
{"smiles": "Cc1nn(CC(=O)NC2CCCCC2)c(=O)c2cccn12", "inhibition": "1.03%"}
{"smiles": "COc1ccc2nc(Nc3nc4ccc(NC(C)=O)cc4s3)sc2c1", "inhibition": "35.3%"}
{"smiles": "CCOc1ccc(-n2c(SCC(N)=O)nnc2-c2ccco2)cc1", "inhibition": "1.48%"}
{"smiles": "CCCc1c(C(=O)O)cnn1-c1ccc(Cl)cc1", "inhibition": "9.39%"}
